From PubChem
aSyn UTR inh = MLPCN primary screen, SNCA 5' untranslated region. alpha-synuclein 5'UTR reporter, inhibitor activity. inhibition, % (tested at 7.5 µM). 0.82% of 300,000 active; in the data active means inhibition above about 60%; inconclusive means no clear call, values can overlap the other calls;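 further: H4 neuroglioblastoma cells stably carrying SNCA 5'UTR luciferase fusion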
Jurkat NFkB inh = inhibitors of the PMA/ionomycin-induced NF-kB reporter in Jurkat cells. 0.53% of 330,000 active. inhibition, % at 4 µM. PMA/ionomycin-induced NF-kB luciferase reporter, luminescence; in the data active means inhibition above about 50%
697 NFkB inh = inhibitors of the PMA/ionomycin-induced NF-kB reporter in 697 B cells. 0.33% of 330,000 active. AID 435022. inhibition, % at 4 µM. 697 B-cell NF-kB luciferase reporter, 16 h; in the data active means inhibition above about 35%
Gli-Sufu antag = Gli-Sufu pathway antagonism. Sufu-KO-LIGHT fibroblasts, Gli luciferase reporter luminescence. inhibition, % at 5 µM. 0.74% of 340,000 active;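 active means inhibition above about 55%, limit read from the data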
CSC inhib = cancer stem cell inhibition; 1.1% of 300,000 active; cancer stem cell-like cells viability, luminescence; inhibition, % at 7.5 µM; in the data active means inhibition above about 75%; inconclusive means no clear call, values can overlap the other calls; tested in HMLE shEcad cells
Mdm2-MdmX inh = human Mdm2/MdmX binding inhibition. 3% of 330,000 active. SaOS-2 split-luciferase Mdm2/MdmX complementation, luminescence. AID 485346. inhibition, % at 8 µM. O15151+Q00987;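 active means inhibition of at least 50% at 8 µM in the primary screen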
Target sequence (O15151 whole entry, looked up): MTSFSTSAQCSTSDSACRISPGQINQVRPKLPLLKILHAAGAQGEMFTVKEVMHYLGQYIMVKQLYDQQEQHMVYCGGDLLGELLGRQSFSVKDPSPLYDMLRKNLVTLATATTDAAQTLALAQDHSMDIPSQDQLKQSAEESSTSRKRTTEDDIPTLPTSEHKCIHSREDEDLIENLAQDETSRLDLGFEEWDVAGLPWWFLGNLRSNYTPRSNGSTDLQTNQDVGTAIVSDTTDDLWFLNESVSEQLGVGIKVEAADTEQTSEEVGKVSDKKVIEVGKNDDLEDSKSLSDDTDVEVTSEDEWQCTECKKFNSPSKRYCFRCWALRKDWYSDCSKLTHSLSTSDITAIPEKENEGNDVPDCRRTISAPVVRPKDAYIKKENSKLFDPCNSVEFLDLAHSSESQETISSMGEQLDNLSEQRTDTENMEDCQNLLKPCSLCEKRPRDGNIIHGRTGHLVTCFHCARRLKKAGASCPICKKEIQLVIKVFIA
Target sequence (Q00987 whole entry, looked up): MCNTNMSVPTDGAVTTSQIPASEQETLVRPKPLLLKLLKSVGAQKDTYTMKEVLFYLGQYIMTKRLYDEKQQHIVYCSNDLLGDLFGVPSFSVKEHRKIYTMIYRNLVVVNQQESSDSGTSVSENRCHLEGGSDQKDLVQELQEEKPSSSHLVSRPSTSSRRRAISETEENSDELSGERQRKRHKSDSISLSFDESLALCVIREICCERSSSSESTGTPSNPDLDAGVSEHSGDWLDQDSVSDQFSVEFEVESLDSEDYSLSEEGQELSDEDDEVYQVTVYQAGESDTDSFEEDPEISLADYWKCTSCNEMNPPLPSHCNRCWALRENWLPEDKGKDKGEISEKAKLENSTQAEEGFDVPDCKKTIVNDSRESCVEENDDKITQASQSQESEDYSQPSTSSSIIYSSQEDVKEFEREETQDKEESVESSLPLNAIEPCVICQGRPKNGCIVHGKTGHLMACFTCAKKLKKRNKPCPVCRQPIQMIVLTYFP
Jurkat NFkB conf = inhibitors of the PMA/ionomycin-induced NF-kB reporter in Jurkat cells, retest; shares compounds with Jurkat NFkB inh; Jurkat NF-kB luciferase, 16 h; inhibition, % at 4 µM; 27% of 2,700 active;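 active means inhibition reaching about 45% at 4 µM in either replicate, limit read from the data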
697 NFkB conf = inhibitors of the PMA/ionomycin-induced NF-kB reporter in 697 B cells, retest; 35% of 2,000 active; AID 449746; shares compounds with 697 NFkB inh; inhibition, % at 4 µM; 697 B-cell NF-kB luciferase, 16 h; in the data active means inhibition mostly above about 28%, no sharp cut-off; inactive means mostly below about 22%
Mdm2-MdmX conf = human Mdm2/MdmX binding inhibition, confirmed | shares compounds with Mdm2-MdmX inh | luminescent assay | inhibition, % at 8 µM | 55% of 10,000 active | AID 489028; in the data active means inhibition above about 40%
FLuc counter = counter-screen for Mdm2/MdmX inhibitors: full-length luciferase | shares compounds with Mdm2-MdmX inh | SaOS-2 full-length luciferase counterscreen, luminescence | inhibition, % at 8 µM | 77% of 6,200 active | AID 504607;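 active means mean inhibition at 8 µM reaching about 37%, which flags the compound as non-specific, limit read from the data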;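 further: p53-null SaOS-2 cells with luciferase driven by a doxycycline-inducible promoter; compound on cells about two nights before reading with doxycycline added after day one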
Large screens that a line does not name were inactive (follow-up assays come after a bar, where shown). In the library only some 4.5% were active in any assay of this set; here they are far more common.

Cc1cccc(NC(=O)CSc2cccc3cccnc23)c1C	none
CCOc1ccc(C(=O)Nc2nc3ccccc3[nH]2)cc1OCC	none (no result: CSC inhib)
O=C(Nc1ccc(/C=C/c2nc3ccccc3o2)cc1)c1cccc(C(F)(F)F)c1	none | 697 NFkB conf inactive
O=C(CC1C(=O)NCCN1Cc1c(F)cccc1Cl)NC1CCCC1 (stereo not drawn)	none
O=C(Cc1cccs1)Nc1nc2c(s1)CCCC2	Mdm2-MdmX inh 56 | Jurkat NFkB conf inactive | 697 NFkB conf inactive | Mdm2-MdmX conf 47 | FLuc counter 90
COc1ccc(S(=O)(=O)N2CCC(N3CCN(c4ccccc4)CC3)CC2)cc1	none (no result: Gli-Sufu antag)
Cc1cccc2c(C(=O)N3CCN(c4ccccc4)CC3)cc(-c3ccncc3)nc12	aSyn UTR inh 94, Jurkat NFkB inh 60, Mdm2-MdmX inh 57 | Jurkat NFkB conf inactive | Mdm2-MdmX conf 75 | FLuc counter 69
O=C(N/N=C/c1cccs1)C1COc2ccccc2O1 (stereo not drawn)	none
COc1ccc(NS(=O)(=O)c2cc(NC(=O)c3sccc3C)ccc2N2CCOCC2)cc1	Jurkat NFkB inh 50, Mdm2-MdmX inh 57 | Jurkat NFkB conf inactive | Mdm2-MdmX conf 64 | FLuc counter 64
CCNC(=S)N(CCc1ccc(S(N)(=O)=O)cc1)C1CC(=O)N(c2ccccc2)C1=O (stereo not drawn)	none
Cc1cc2c(cc1S(=O)(=O)CCC(=O)NCCc1ccccc1)OCC(=O)N2	none
COc1ccc([N+](=O)[O-])cc1Nc1c2ccccc2nc2ccccc12	aSyn UTR inh 77, Jurkat NFkB inh 59, CSC inhib 131, Mdm2-MdmX inh 64 | Jurkat NFkB conf inactive | Mdm2-MdmX conf 63 | FLuc counter 63
Cn1c(CSCc2ccc(Cl)cc2)nnc1SCC(=O)Nc1nccs1	none
Cc1ccccc1OCC(O)CNC1CCC(NCC(O)COc2ccccc2C)CC1 (stereo not drawn)	aSyn UTR inh 99, Jurkat NFkB inh 97, CSC inhib 109, Mdm2-MdmX inh 100 | Jurkat NFkB conf inactive | Mdm2-MdmX conf 100 | FLuc counter 52
COc1cccc(C(=O)Nc2ccc3c(C)cc(=O)oc3c2)c1	none | Jurkat NFkB conf inactive
Oc1ccc2ccccc2c1C=NNc1ccccn1	none (no result: aSyn UTR inh, Jurkat NFkB inh, 697 NFkB inh, CSC inhib, Mdm2-MdmX inh)
Cc1cc(/C=C2\SC(=O)N(C)C2=O)c(C)n1-c1ccc(O)cc1	none | 697 NFkB conf inactive
COc1ccc(C(NC(=O)C(C)C)c2c(O)ccc3ccccc23)cc1 (stereo not drawn)	none
O=C(NCCc1ccccc1)c1ccc2c(c1)OCCO2	aSyn UTR inh 106, Jurkat NFkB inh 54, Mdm2-MdmX inh 84 | Jurkat NFkB conf 70 | Mdm2-MdmX conf 85 | FLuc counter inactive
CC(=O)C(Cc1ccccc1)NC(=O)CN1CCN(Cc2ccccc2)CC1 (stereo not drawn)	none
CCCC(=NCCc1c(C)[nH]c2ccccc12)C1=C(O)CC(c2ccccc2)CC1=O (stereo not drawn)	aSyn UTR inh 86, Jurkat NFkB inh 54, Mdm2-MdmX inh 52 (no result: CSC inhib) | Jurkat NFkB conf inactive | Mdm2-MdmX conf 53 | FLuc counter 55
CCN(CC)c1ccc(/C=C/c2ccc3ccc(OC)cc3[n+]2CC)cc1	Jurkat NFkB inh 93, Gli-Sufu antag 84, Mdm2-MdmX inh 82 | Jurkat NFkB conf 70 | Mdm2-MdmX conf 92 | FLuc counter 51
CCOC(=O)c1c(-c2ccccc2)oc2ccc(OCC(O)CNCCN(C)C)cc12 (stereo not drawn)	Jurkat NFkB inh 56, Mdm2-MdmX inh 95 | Jurkat NFkB conf inactive | Mdm2-MdmX conf 48 | FLuc counter inactive
CC(C)Cn1c(N)c(C(=O)CSc2ccc3c(c2)OCCO3)c(=O)n(C)c1=O	Jurkat NFkB inh 54, 697 NFkB inh 39, Gli-Sufu antag 64, Mdm2-MdmX inh 52 | Jurkat NFkB conf inactive | 697 NFkB conf inactive | Mdm2-MdmX conf 55 | FLuc counter 41
CC1Cc2ccccc2N1C(=O)CN1CCC(C(N)=O)CC1 (stereo not drawn)	none
Cc1ccc(-n2ncc3c(N4CCCC(C)C4)ncnc32)c(C)c1 (stereo not drawn)	none
CCOC(=O)C1CCN(S(=O)(=O)c2c(Cl)ccc3nonc23)CC1	Jurkat NFkB inh 72, Mdm2-MdmX inh 100 (no result: Gli-Sufu antag) | Jurkat NFkB conf inactive | Mdm2-MdmX conf 98 | FLuc counter inactive
CC(=O)c1cccc(S(=O)(=O)NCCC(=O)O)c1	none
O=C(NCCc1ccccc1)c1ccc2c(c1)OCCCO2	aSyn UTR inh 107, Jurkat NFkB inh 87, 697 NFkB inh 63, Gli-Sufu antag 70, Mdm2-MdmX inh 97 | Jurkat NFkB conf 89 | 697 NFkB conf 66 | Mdm2-MdmX conf 94 | FLuc counter 52
Cc1ccc(C(=O)NCCc2c[nH]c3ccccc23)s1	none
Cc1cc(C)nc(/N=C(\N)Nc2ccc(S(=O)(=O)O)cc2)n1	none (no result: CSC inhib)
O=C(Cc1ccc(Cl)cc1)Nc1ccc(-c2cc3ccccc3oc2=O)c(Cl)c1	aSyn UTR inh 96, Jurkat NFkB inh 59, CSC inhib 82, Mdm2-MdmX inh 59 | Jurkat NFkB conf inactive | Mdm2-MdmX conf 62 | FLuc counter 52
CCCCOc1ccc(Br)cc1/C(C)=N/NC1=NCCN1	aSyn UTR inh 121, Jurkat NFkB inh 76, Mdm2-MdmX inh 89 | Jurkat NFkB conf 53 | Mdm2-MdmX conf 64 | FLuc counter 39
O=C(NC(=S)Nc1cccc2[nH]ncc12)c1ccccc1	none
CCn1c(C)cc(C(=O)CN2C(=O)c3ccccc3S2(=O)=O)c1C	Jurkat NFkB inh 69, Gli-Sufu antag 64, Mdm2-MdmX inh 88 (no result: aSyn UTR inh) | Jurkat NFkB conf inactive | Mdm2-MdmX conf 81 | FLuc counter inactive
Cc1ccc(N/C(N)=N/c2nc(C)cc(N3CCCCC3)n2)c(C)c1	Jurkat NFkB inh 89, Gli-Sufu antag 85, Mdm2-MdmX inh 78 | Jurkat NFkB conf inactive | Mdm2-MdmX conf 40 | FLuc counter 67
O=C(/C=C\c1ccco1)Nc1cc([N+](=O)[O-])ccc1F	aSyn UTR inh 97, Jurkat NFkB inh 68, Mdm2-MdmX inh 59 (no result: CSC inhib) | Jurkat NFkB conf inactive | Mdm2-MdmX conf 58 | FLuc counter 124
Fc1ccc(C2N(c3ccccc3)C(=S)N3CCCN23)cc1 (stereo not drawn)	none (no result: CSC inhib)
CC(C)CC(=O)Nc1ccc2nn(-c3ccccc3)nc2c1	none (no result: CSC inhib) | Jurkat NFkB conf inactive
COc1cc(NS(C)(=O)=O)ccc1Nc1c2ccccc2nc2ccccc12	Jurkat NFkB inh 72, Gli-Sufu antag 74, CSC inhib 102, Mdm2-MdmX inh 89 (no result: aSyn UTR inh) | Jurkat NFkB conf 82 | 697 NFkB conf inactive | Mdm2-MdmX conf 73 | FLuc counter 59
